Experimental data taken from PubChem BioAssay (NCI).
This is part of a sample that, as a whole, favours compounds with a hit. Of some 83,000 tested, about 20% had one in any assay.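 Treatment: one concentration, 48 hours, 96-well format. Scoring: percent growth, with anything below 10 considered active.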 Calls of active or inactive are those of the source.

Key:
Experiment in all cases: NCI-60 one-dose screen, 48 h (100 = growth as untreated, 0 = no growth, -100 = all killed)
Settings in all cases: 10 µM unless noted
SK-MEL-2 melanoma = test system: SK-MEL-2 melanoma
SN12C renal = test system: SN12C renal
UO-31 renal = test system: UO-31 renal
TK-10 renal = test system: TK-10 renal
ACHN renal = test system: ACHN renal
CAKI-1 renal = test system: CAKI-1 renal
A498 renal = test system: A498 renal
MOLT-4 leukemia = test system: MOLT-4 leukemia
CCRF-CEM leukemia = test system: CCRF-CEM leukemia
EKVX NSCLC = test system: EKVX NSCLC

Measured: growth

COC(=O)[C@H](Cc1cn(C)cn1)NC(=O)[C@@H](NC(=O)Nc1cc(C(F)(F)F)cc(C(F)(F)F)c1)C(C)C
active: SK-MEL-2 melanoma -88.7% [100 µM] | SN12C renal -85.8% [100 µM] | UO-31 renal -94.9% [100 µM] | TK-10 renal -98.7% [100 µM] | ACHN renal -98.4% [100 µM] | CAKI-1 renal -91.3% [100 µM] | A498 renal -89.4% [100 µM] | MOLT-4 leukemia -56.2% [100 µM]

C/C(=C\CCc1ccoc1)CC/C=C(\C)CCCN1CCOCC1
inactive: SK-MEL-2 melanoma 78.7% | SN12C renal 70.5% | UO-31 renal 52.3% | TK-10 renal 61.3% | ACHN renal 76.3% | CAKI-1 renal 58.3% | A498 renal 75.7% | CCRF-CEM leukemia 29.6% | MOLT-4 leukemia 54.2%

CSc1nc(-c2ccc(O)cc2O)c2c(=O)[nH]c(Nc3ccc(S(=O)(=O)Nc4nc(C)cc(C)n4)cc3)nc2n1
inactive: SK-MEL-2 melanoma 81.2% | SN12C renal 107% | UO-31 renal 112% | TK-10 renal 123% | ACHN renal 93.3% | CAKI-1 renal 1120% | A498 renal 113% | CCRF-CEM leukemia 103% | MOLT-4 leukemia 104%

O=C1/C(=C/c2ccccc2O)C(=S)SN1Cc1ccco1
inactive: SK-MEL-2 melanoma 81.4% | SN12C renal 93.8% | UO-31 renal 84.4% | TK-10 renal 98.8% | ACHN renal 106% | CAKI-1 renal 119% | CCRF-CEM leukemia 70.7% | MOLT-4 leukemia 99%

Cc1ccc(C2=Nc3c(ccc4c(C)c(C)c(=O)oc34)OC2)cc1
inactive: SK-MEL-2 melanoma 95.8% | SN12C renal 98.7% | UO-31 renal 82.6% | TK-10 renal 108% | ACHN renal 99.1% | CAKI-1 renal 92.2% | A498 renal 110% | MOLT-4 leukemia 101%

COC(=O)[C@H](Cc1cn(C)cn1)NC(=O)[C@H](C)NC(=O)Nc1cc(C(F)(F)F)cc(C(F)(F)F)c1
active: SK-MEL-2 melanoma -90.1% [100 µM] | SN12C renal -82.4% [100 µM] | UO-31 renal -92.7% [100 µM] | TK-10 renal -96.4% [100 µM] | ACHN renal -90% [100 µM] | A498 renal -88.4% [100 µM] | MOLT-4 leukemia -27.4% [100 µM]
inactive: CAKI-1 renal 73.1% [100 µM]

Cc1cc(Br)c(C)cc1Br
inactive: SK-MEL-2 melanoma 100% | SN12C renal 108% | UO-31 renal 91.3% | TK-10 renal 105% | ACHN renal 102% | CAKI-1 renal 95.2% | A498 renal 77.7% | CCRF-CEM leukemia 94.4% | MOLT-4 leukemia 87.3%

Cc1cn(C(C=O)OC(C=O)CO)c(=O)[nH]c1=O (centres undefined)
inactive: SK-MEL-2 melanoma 104% | SN12C renal 102% | UO-31 renal 88.6% | TK-10 renal 103% | ACHN renal 107% | CAKI-1 renal 105% | A498 renal 111% | CCRF-CEM leukemia 98.4% | MOLT-4 leukemia 104%

CCOc1cc(CCNS(=O)(=O)c2ccc(C)cc2)c(C(C)=O)cc1OCC
inactive: SK-MEL-2 melanoma 86.1% [100 µM] | SN12C renal 80.5% [100 µM] | TK-10 renal 84.6% [100 µM] | ACHN renal 75.5% [100 µM] | CAKI-1 renal 36% [100 µM] | A498 renal 62.1% [100 µM]
active: UO-31 renal -69.9% [100 µM] | MOLT-4 leukemia 9.64% [100 µM]

O=C1c2cccc3c([N+](=O)[O-])ccc(c23)C(=O)N1CCCCl
active: SK-MEL-2 melanoma -94.9% [100 µM] | SN12C renal -93.1% [100 µM] | UO-31 renal -86.6% [100 µM] | TK-10 renal -50.2% [100 µM] | ACHN renal -96.1% [100 µM] | CAKI-1 renal -91.4% [100 µM] | A498 renal -92.4% [100 µM] | MOLT-4 leukemia -11.3% [100 µM]

COc1c(Br)cc(C(c2cc(Br)c(OC)c(Br)c2)c2ccccc2C(=O)O)cc1Br
inactive: SK-MEL-2 melanoma 114% | SN12C renal 96% | UO-31 renal 68.9% | TK-10 renal 106% | ACHN renal 91.2% | CAKI-1 renal 91.6% | A498 renal 107% | MOLT-4 leukemia 89.4%

COc1ccc(-n2cnc3cc(C(=O)N4CCCCC4)ccc32)cc1
inactive: SK-MEL-2 melanoma 111% | SN12C renal 95% | UO-31 renal 97.4% | TK-10 renal 110% | ACHN renal 97.9% | CAKI-1 renal 98.5% | CCRF-CEM leukemia 98% | MOLT-4 leukemia 98%

COc1ccc(OC)c2c1CCC1(C2)NC(=O)NC1=O (centres undefined)
inactive: SK-MEL-2 melanoma 118% | SN12C renal 97.3% | UO-31 renal 82.3% | TK-10 renal 114% | ACHN renal 103% | CAKI-1 renal 91.3% | A498 renal 104% | MOLT-4 leukemia 104%

CCCCNCCCN(CCCC)CCCNCCCC
inactive: SK-MEL-2 melanoma 112% | SN12C renal 89% | UO-31 renal 83.7% | TK-10 renal 97.3% | CAKI-1 renal 91.1% | A498 renal 94.6% | MOLT-4 leukemia 103%

FC(F)(F)c1cc(-c2nnc3n2N=C(N2CCCC2)CS3)cc(C(F)(F)F)c1
active: TK-10 renal -22.1%
inactive: EKVX NSCLC 80.6% | SN12C renal 69.2% | UO-31 renal 48.8% | ACHN renal 47.1% | CAKI-1 renal 87.7% | A498 renal 10.6% | CCRF-CEM leukemia 86.4% | MOLT-4 leukemia 90.5%

CCCCCCCSc1ncnc2[nH]ncc12
inactive: SK-MEL-2 melanoma 72.7% | SN12C renal 86.1% | UO-31 renal 60.6% | TK-10 renal 81.1% | ACHN renal 88.7% | A498 renal 88.7% | CCRF-CEM leukemia 76% | MOLT-4 leukemia 75.4%

COC(=O)[C@H](Cc1cn(C)cn1)NC(=O)[C@H](Cc1ccccc1)NC(=O)Nc1cc(C(F)(F)F)cc(C(F)(F)F)c1
active: SK-MEL-2 melanoma -94.9% [100 µM] | SN12C renal -96.1% [100 µM] | UO-31 renal -93.4% [100 µM] | TK-10 renal -97.9% [100 µM] | ACHN renal -96.3% [100 µM] | A498 renal -90.6% [100 µM] | MOLT-4 leukemia -55% [100 µM]

COc1cccc(-c2nc3cc(NC(=O)c4ccc(Cl)c(C#N)c4)ccc3o2)c1
inactive: SK-MEL-2 melanoma 63.8% | SN12C renal 40.2% | UO-31 renal 34.3% | CAKI-1 renal 26.4% | A498 renal 61.6% | CCRF-CEM leukemia 71.1% | MOLT-4 leukemia 78.4%
active: TK-10 renal -12.5%

CC(C)CNc1nc(N=[N+]=[N-])nc(NCC(C)C)n1
inactive: SK-MEL-2 melanoma 71.9% [100 µM] | SN12C renal 70.8% [100 µM] | UO-31 renal 47.3% [100 µM] | TK-10 renal 77.5% [100 µM] | ACHN renal 53.6% [100 µM] | MOLT-4 leukemia 34.4% [100 µM]
active: CAKI-1 renal 4.03% [100 µM]

CCCCCCC(CC#N)(CCC)CCCC (centres undefined)
inactive: SK-MEL-2 melanoma 123% | SN12C renal 97.8% | UO-31 renal 97.6% | TK-10 renal 102% | ACHN renal 99% | A498 renal 100% | MOLT-4 leukemia 97.5%

O=C(c1ccc(Cl)cc1)c1ccc(Cl)cc1
inactive: EKVX NSCLC 108% | SN12C renal 102% | UO-31 renal 108% | TK-10 renal 101% | ACHN renal 123% | CAKI-1 renal 115% | A498 renal 97.7% | CCRF-CEM leukemia 88.6% | MOLT-4 leukemia 106%

O=C(CN1CCN(c2ccc(Cl)cc2)CC1)N1CCN(c2nnc(-c3ccc(Cl)cc3)c(-c3ccc(Cl)cc3)n2)CC1
inactive: EKVX NSCLC 71.2% | SN12C renal 75.5% | UO-31 renal 37.9% | TK-10 renal 102% | ACHN renal 68.5% | CAKI-1 renal 168% | A498 renal 56.9% | CCRF-CEM leukemia 10.4%
active: MOLT-4 leukemia -40.9%

O=C1C(=O)/C(=C/c2ccccc2)CCCCCC/C1=C/c1ccccc1
active: CCRF-CEM leukemia 4.29%
inactive: SK-MEL-2 melanoma 105% | SN12C renal 79.8% | TK-10 renal 115% | ACHN renal 88.5% | CAKI-1 renal 82.1% | A498 renal 78.6% | MOLT-4 leukemia 10.2%

COc1ccc(N2CCN(CC(=O)N3CCN(c4nnc(-c5ccccc5)c(-c5ccccc5)n4)CC3)CC2)cc1
inactive: EKVX NSCLC 35.3% | SN12C renal 46.8% | UO-31 renal 24.9% | TK-10 renal 64.7% | ACHN renal 40.5% | CAKI-1 renal 76.5% | A498 renal 44.1% | CCRF-CEM leukemia 32.4%
active: MOLT-4 leukemia 1.56%

CCCCCc1c(C)[nH]c(/C=C2\N=C(c3ccc[nH]3)C=C2Oc2ccc(Cl)cc2)c1C
active: SK-MEL-2 melanoma -73.1% [100 µM] | SN12C renal -7.03% [100 µM] | UO-31 renal -53% [100 µM] | TK-10 renal -6.56% [100 µM] | ACHN renal -48% [100 µM] | CAKI-1 renal -22.7% [100 µM] | MOLT-4 leukemia -23.6% [100 µM]

O=C(/C=C/c1c(-c2ccccc2)[nH]c2ccccc12)S(=O)(=O)c1ccccc1
inactive: EKVX NSCLC 64.3% | SN12C renal 73.6% | UO-31 renal 31% | TK-10 renal 121% | ACHN renal 71.8% | CAKI-1 renal 200% | A498 renal 53.8% | CCRF-CEM leukemia 30.2% | MOLT-4 leukemia 20.4%

C1CCC(C(CC2CCCCN2)C2CCCCC2)CC1 (centres undefined)
inactive: SK-MEL-2 melanoma 64.2% | SN12C renal 20.8% | UO-31 renal 11.9% | TK-10 renal 21.2% | A498 renal 51.1%
active: CAKI-1 renal 5.48% | CCRF-CEM leukemia 4.88%

NC(=O)c1cc(Br)cc(Br)c1NS(=O)(=O)c1ccccc1
inactive: SK-MEL-2 melanoma 110% | SN12C renal 95.9% | UO-31 renal 75% | TK-10 renal 130% | CAKI-1 renal 89.8% | A498 renal 96.1% | CCRF-CEM leukemia 91.8% | MOLT-4 leukemia 123%

COc1ccc(CCN2C(=O)CCC3=C2CCCC3=O)cc1OC
inactive: SK-MEL-2 melanoma 122% | SN12C renal 101% | TK-10 renal 114% | ACHN renal 100% | CAKI-1 renal 109% | A498 renal 103% | MOLT-4 leukemia 103%
